The panel holds about 83,000 compounds, 20% with a hit somewhere; the sample as a whole holds those more often.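 Cell lines were cultured in 96-well plates, exposed to a single compound concentration, and assessed for percent growth 48 hours later.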 Unmarked numbers belong to inactive results. The source made the active and inactive calls.
These compounds were tested on HOP-92 NSCLC (assay: NCI-60 one-dose screen, 48 h (100 = growth as untreated, 0 = no growth, -100 = all killed)). Details: 10 µM unless noted.
Method: Growth inhibition of the HOP-92 human Non-Small Cell Lung tumor cell line is measured as a screen for anti-cancer activity. Cells are grown in 96 well plates and exposed to the test compound for 48 hours. Compounds are tested at a single concentration, which is 10^-5 M for most compounds. The reported endpoint is percent growth (GI% or GIPRCNT), where numbers from 0 - 100% represent growth inhibition, and numbers from -100% - 0 represent cell death. For example, a value of 40 represents 60% growth inhibition. A value of 0 means no net growth occurred over the course of the experiment. A value of -40 indicates 40% of cells at the beginning of the experiment died by the end of the experiment. A value of -100 means all cells are dead at the end of the experiment.
NCI-60 Human Tumor Cell Lines Screen was performed using the standard one-dose NCI protocol, which is described in more detail at https://dtp.cancer.gov/discovery_development/nci-60/default.htm.
Compounds with GIPRCNT values below 10 were considered active. Activity score was based on GIPRCNT using the following formula: […]
Score is 0 for GIPRCNT values of 100 or above, 50 for GIPRCNT values of 0, and 100 for GIPRCNT values of -100.
Compound `Cn1c(=O)c2c(nc(Br)n2CC(=O)Nc2ccc(F)cc2)n(C)c1=O` has a growth of 87.6%.
In the case of `O=C1CNCCN1`, the growth was 105%.
`CCCCN1CCCCn2c1nc1c2c(=O)n(C)c(=O)n1C` gave a growth of 95.7%.
Compound `CCOC(=O)C/C(=C\c1ccccc1)C(C)=O` has a growth of 92.2%.
With `N=c1ccc2nc3c(cc(N)c4ccccc43)oc-2c1` the growth was 21.7%.
`COc1cc(/C=N/NC(=S)NNC(=S)NC2CCCCC2)cc(OC)c1OC` showed a growth of 91.2%.
For `CN(C)c1ccc(C(=O)c2ccc(N(C)C)c(N)c2)cc1N`, the growth was 91%.
Compound `C=C(C)[C@@H]1CC[C@]2(C(=O)N3CCCNCC3)CC[C@]3(C)[C@H](CC[C@@H]4[C@@]5(C)CCC(=O)C(C)(C)[C@@H]5CC[C@]43C)[C@@H]12` has a growth of 48.4%.
For `COc1ccc(CCN2C(=O)C(C)(C)SC2=S)cc1OC`, the growth was 102%.
`Cc1nnc2nc(N)[nH]n2c1=O` showed a growth of 66.5%.
In the case of `CCCC(=O)N1CCCCC1CC` (stereo not given), the growth was 74.5%.
`COc1ccc2c(c1)C(Br)=C(CCO)C2c1ccccc1` (stereo not given) showed a growth of 35.5%.
In the case of `CN1CCN(c2ccc3nc(-c4[nH]ncc4Nc4ncnc5c4OCCCN5)[nH]c3c2)CC1`, the growth was -29.3% (active).
Work on `CC(Cc1ccco1)C(=O)NC(N)=O` (stereo not given) yielded a growth of 109%.
`Oc1cc(/C=C/c2nc(N3CCOCC3)c3cc(Cl)c(Cl)cc3n2)cc(O)c1O` gave a growth of 102%.
In the case of `CCN1CCN(C(=O)[C@@]2(C)CC[C@]3(C)CC[C@]4(C)C(=CC(=O)[C@@H]5[C@@]6(C)CC[C@H](OC7C[C@@H](O)[C@@H](O)C(C)O7)C(C)(C)[C@@H]6CC[C@]54C)[C@@H]3C2)CC1` (stereo not given in full), the growth was 0.911% (active).
Compound `C=C(C)[C@@H]1CC[C@]2(C=O)CC[C@]3(C)[C@H](CC[C@@H]4[C@@]5(C)C/C(=C/c6cccnc6)C(=O)C(C)(C)[C@@H]5CC[C@]43C)[C@@H]12` has a growth of 83.9%.
Compound `COc1ccc(-c2nc3ccccn3c2-c2nc3ccc(Cl)cc3[nH]2)cc1` has a growth of 85%.
`CCCC1CCCCN1C(=O)OCC(C)C` (stereo not given) showed a growth of 113%.
`COc1ccc(OCC(CO)N2CCN(c3ccccc3)CC2)cc1` (stereo not given) was tested, and the growth was 81.2%.
`C=C(C)[C@@H]1CC[C@]2(C(=O)NNC(=O)c3cccnc3)CC[C@]3(C)[C@H](CC[C@@H]4[C@@]5(C)CCCNC(C)(C)[C@@H]5CC[C@]43C)[C@@H]12` gave a growth of 50.5%.
For `Nc1c2c(nc3ccc(Cl)cc13)CC(c1ccc(O)cc1)CC2=O` (stereo not given), the growth was 88.4%.
`Fc1ccc(NCc2nnc(-c3ccc(Cl)cc3)o2)cc1` gave a growth of 67%.
With `Oc1ccc(Nc2ccccc2)cc1` the growth was 119%.
`Cc1cccc(C)c1NCc1nc(-c2ccccc2)n[nH]1` showed a growth of 101%.
In the case of `CN1CCN(CCOc2ccc(-c3cnc4c(-c5cccc(F)c5)cnn4c3)cc2)CC1`, the growth was 24.8%.
Work on `CCCCC/C(=C\c1ccccc1)C1OC(C)C(C)O1` (stereo not given) yielded a growth of 95%.
Compound `Cc1ccsc1-c1ccc2c(c1)COC2(CCCN(C)C)c1ccc(F)cc1` (stereo not given) has a growth of 41.6%.
For `CN1CCN(c2nc(-c3cccc4ccccc34)nc3sc4c(c23)CCCCCC4)CC1`, the growth was -0.421% (active).
With `O=S(=O)(NCCNc1cc(-c2cn(-c3ccccc3)nc2-c2cccc(O)c2)ccn1)c1ccc(F)cc1` the growth was 35.7%.
Compound `O=C(O)c1cccc2c1Cc1cc([N+](=O)[O-])ccc1-2` has a growth of 82%.
Work on `CC(=O)O[C@@H]1CCN2C(=O)N(C)c3ccccc3[C@@H]2C1` yielded a growth of 111%.
`Oc1ccc(CCC2CCCC(CCc3ccc(OCCF)cc3)N2)cc1` (stereo not given) gave a growth of 75.3%.
Work on `Cn1c(=O)c2c(ncn2CC(=O)Nc2ccc(S(N)(=O)=O)cc2)n(C)c1=O` yielded a growth of 90.1%.
Compound `c1ccc(C2Cc3ccccc3C2=NC2CCCCC2)cc1` (stereo not given) has a growth of 68.4%.
Work on `CC1(n2nnnc2N2CCCN(c3ncccc3N)CC2)CCC1` yielded a growth of 95.7%.
Compound `CC(C)(C)CC(C)(C)c1ccc(OCCOCC[N+](C)(C)CC(=O)[O-])cc1` has a growth of 105%.
`COc1ccc(C2CC(=O)c3c(nc4ccc(Cl)cc4c3N)C2)cc1` (stereo not given) showed a growth of 98.3%.
`CC1(C)CC[C@]2(C(=O)NCCNCCN)CC[C@]3(C)C(=CC[C@@H]4[C@@]5(C)CCC(=O)C(C)(C)[C@@H]5CC[C@]43C)[C@@H]2C1` showed a growth of 39.7%.
Compound `COC(=O)[C@]12CC[C@@H](C(/C=C/c3cccnc3)=N/O)[C@@H]1[C@H]1CC[C@@H]3[C@@]4(C)CC(=C/c5cccnc5)/C(=N/O)C(C)(C)[C@@H]4CC[C@@]3(C)[C@]1(C)CC2` has a growth of 54.4%.

Reference: PubChem BioAssay (NCI)
